Out of some 11,000 compounds screened, about 310 (2.8%) were called active. The sample holds actives, similar compounds and a random draw of the others, so the mix is not that of the screen. Cut-off read from the data, not from the text of the source: active = activity change below about -85%; inactive = the rest.
System: intestinal alkaline phosphatase [Mus musculus]
Experiment: mouse intestinal phosphatase enzyme activation – biochemical, luminescence, single concentration, confirmation (AID 434970)
Conditions: purified mouse IAP, CDP-Star luminescence, 30 min, at 10 µM; activation factor: measured here: IAP activation factor, stronger effect = higher value; activity change, negative = activation: stronger effect = lower value

| SMILES | activation factor | activity change, negative = activation |
| --- | --- | --- |
| CCOC(=O)/C(C#N)=C\c1ccco1 | 1.12 | -11.7% (inactive) |
| Cc1ccc(C)c(CN2CCC(CNC(=O)Nc3ccc(F)c(Cl)c3)CC2)c1 | 1.98 | -97.9% (active) |
| O=C(CCS(=O)(=O)c1cccc2nonc12)NC1CCCCCC1 | 1.11 | -10.6% (inactive) |
| O=C(NCCc1ccc(Cl)cc1)c1cccnc1 | 0.957 | 4.3% (inactive) |
| CC1CCN(C(c2cccs2)c2nnnn2Cc2ccccc2)CC1 (stereo not given) | 0.984 | 1.65% (inactive) |
| COc1ccc(C2CC(c3cccc(F)c3)=NN2c2ccc(S(N)(=O)=O)cc2)cc1 (stereo not given) | 1.67 | -67.2% (inactive) |
| CCN(c1ccccc1)S(=O)(=O)c1ccc(NCC2COc3ccccc3O2)nc1 (stereo not given) | 1.29 | -28.6% (inactive) |
| CCOn1c(=O)c(-c2ccc(Cl)cc2)[n+]([O-])c2ccccc21 | 0.944 | 5.65% (inactive) |
| Cn1c(=O)cc(SCC(=O)Nc2cccnc2)c2ccccc21 | 0.952 | 4.8% (inactive) |
| O=C(Nc1cc(Cl)cc(Cl)c1)c1cnn2cccnc12 | 0.974 | 2.55% (inactive) |
| FC(F)Oc1ccc(NC(=S)NC2CCCCCCC2)cc1 | 1.38 | -38% (inactive) |
| OC[C@@H]1[C@@H](c2ccc(F)cc2)C(c2cccc(Cl)c2)=NN1c1ccccc1 | 1.96 | -96.2% (inactive) |
| NC(=O)CSc1nnc(-c2cccnc2)n1CCc1ccccc1 | 0.957 | 4.35% (inactive) |
| CCc1ccc(NC(=O)NC(C)c2ccc3c(c2)OCO3)cc1 (stereo not given) | 2.66 | -166% (active) |
| O=C(Nc1ccc(Cl)cc1)N1CCC(c2nc(-c3ccccc3Cl)no2)CC1 | 1.1 | -9.8% (inactive) |
| COc1cccc(-n2c(SCC(=O)Nc3nccs3)nnc2-c2ccoc2C)c1 | 0.982 | 1.8% (inactive) |
| O=C(NCCCN1CCCCC1)c1ccc2c(=O)n(CCc3ccccc3)c(=O)[nH]c2c1 | 0.91 | 9% (inactive) |
| Cc1ccc(NC(=O)N2CCC(NC(=O)c3ccccc3C)CC2)cc1 | 0.993 | 0.7% (inactive) |
| CC1(C)CC2CC(C)(CN2C(=O)CN2C(=O)c3ccccc3C2=O)C1 (stereo not given) | 1.09 | -8.65% (inactive) |
| CCCCCCN(C(=O)CCCN1C(=O)NC(c2ccc(-c3ccccc3)cc2)C(C(=O)OCc2ccccc2)=C1C)C(C)C(=O)NCCCC (stereo not given) | 1.42 | -41.5% (inactive) |

| SMILES | activation factor | activity change, negative = activation |
| --- | --- | --- |
| O=C(CSc1ncn[nH]1)NCCc1ccccc1 | 1.1 | -10.3% (inactive) |
| CC1(C)CC(=O)C2=C(C1)NC(=O)CC2C(=O)NCc1ccc(F)cc1 (stereo not given) | 1.3 | -29.9% (inactive) |
| COc1ccc(NC(=O)Nc2ccc3c(c2)C(=O)N([C@@H](C)CO)C[C@@H](C)[C@@H](CN(C)S(=O)(=O)c2cccs2)O3)cc1 | 1.76 | -75.9% (inactive) |
| Cc1ccc(NC(=O)CNc2ccc(OC(C)C)cc2)cc1 | 0.9 | 10% (inactive) |
| CCCCNC(=O)Nc1ccc2c(c1)N(C)C(=O)c1ccccc1S2 | 2.25 | -124% (active) |
| O=C(Nc1ccc(F)cc1)Nc1ccccc1N1CCCCC1 | 1.58 | -57.8% (inactive) |
| Cn1nnnc1SCC(=O)Nc1ccc(Oc2ccccc2)cc1 | 0.952 | 4.85% (inactive) |
| CCCOc1ccc(Oc2cc(C)nc(SC)n2)nn1 | 1.01 | -1% (inactive) |
| CCC(C)NCCOCCOc1ccc(F)cc1 (stereo not given) | 1.03 | -3.25% (inactive) |
| CCOC(=O)C1=C(C)N(C[C@@H]2CC[C@@H](Cc3ccc(-c4ccccc4)cc3)O2)C(=O)NC1c1ccc(C(F)(F)F)cc1 (stereo not given in full) | 0.924 | 7.6% (inactive) |
| CC(C)N(C(=O)[C@H]1C[C@H](CC(=O)NC(C)(C)C)C(=O)N2CCc3c([nH]c4cc(-c5ccco5)ccc34)[C@]12C)C(C)C | 1.09 | -9% (inactive) |
| O=C(Nc1ccc(Cl)cc1)C1CCN(C(=O)NC2CCCCC2)CC1 | 0.914 | 8.6% (inactive) |
| Cc1ccc(S(=O)(=O)N2CCC(C(=O)Nc3ccc(S(=O)(=O)N4CCCC4)cc3)CC2)cc1C | 2.22 | -122% (active) |
| CC(C)n1cc(CN2CCC(C(=O)Nc3cccc(-c4cccc(Cl)c4)c3)CC2)cn1 | 3.97 | -297% (active) |
| C#CCOCCOCCOCCNc1nc(N2CCN(C(=O)CCCCCCCCCCNC(=O)Cn3cc(C[C@@H](C)O)nn3)CC2)nc(N2CCN(C(=O)CCCCCCCCCCNC(=O)[C@@H]([C@H](C)CC)n3cc(CCCCCN)nn3)CC2)n1 | 5.59 | -459% (active) |
| CCCCNc1nc2c(c(=O)n(C)c(=O)n2C)n1Cc1cccc(OC)c1 | 1.04 | -4.2% (inactive) |
| Cn1nnnc1SCC(=O)N1CCN(c2ccc(Cl)cc2)CC1 | 1.06 | -5.85% (inactive) |
| Cc1cccc(C)c1NC(=O)CS(=O)CC(=O)NC1CCCc2ccccc21 (stereo not given) | 1.11 | -11.2% (inactive) |
| COc1cccc(NC(=O)NC2CCCCCCC2)c1 | 2.67 | -167% (active) |
| COc1cccc(NC(=O)Nc2cc(NC(=O)Nc3cccc(OC)c3)c(C)nc2C)c1 | 1.65 | -65.3% (inactive) |

Source: PubChem BioAssay AID434970 (Sanford-Burnham Center for Chemical Genomics, 2010)
